For 16 compounds, growth results are on record in PubChem BioAssay (NCI).

The panel holds about 83,000 compounds, 20% with a hit somewhere; the sample as a whole holds those more often.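 Activity criterion: percent growth below 10, measured after cells in 96-well plates were exposed to a single compound concentration for 48 hours.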 Unmarked numbers belong to inactive results. Calls of active or inactive are those of the source.

Holding throughout (assay): NCI-60 one-dose screen, 48 h (100 = growth as untreated, 0 = no growth, -100 = all killed)
What all share (conditions): 10 µM unless noted

The subject of test [1] is SR leukemia.
Test [2] concerns RPMI-8226 leukemia.
Test [3] concerns OVCAR-8 ovarian.
Test [4] concerns OVCAR-5 ovarian.
Test [5] concerns OVCAR-4 ovarian.
For test [6], the system named is SK-OV-3 ovarian.
Test [7] relates to IGROV1 ovarian.
The subject of test [8] is HS 578T breast.
In test [9] the test system is NCI/ADR-RES ovarian.
For test [10], the system named is T-47D breast.
The subject of test [11] is BT-549 breast.
Test [12] deals with MDA-MB-435 melanoma.
The subject of test [13] is SW-620 colon.
In test [14] the test system is MCF7 breast.
Test [15] concerns HCT-116 colon.
Test [16] has as its system HCC-2998 colon.
For test [17], the system named is KM12 colon.

Turning to `COc1cc(OC)c(S(N)(=O)=O)cc1C(=O)/C=C/c1ccc(C)cc1`, the growth in [1] is 5.66% (active); in test [2], 18.5%; in [3], 31.7%; in test [4] it was 13.4%; in [5], 53.1%; in [6] it was 37.6%. Further, the growth in [7] is 25.3%; in [8], 21.3%; in test [9], 37%; in test [10], 2.31% (active); in test [11] it was 21.2%; in test [12] it was 8.41% (active). The growth in test [13] was 6.29% (active); in [14], 12.2%; in test [15] it was 11.4%; in test [16], 8.59% (active); in [17] it was -1.47% (active).
With `CN1CCN(c2nc(-c3csc(-c4ccccc4)n3)cc3ccccc23)CC1`, the growth is -20.7% (active) in test [1]; 14.1% in test [2]; 62.4% in [3]; 59.4% in test [4]; 72.7% in [5]; 81.8% in test [6]. In addition, the growth is 26.2% in test [7]; 60.6% in test [8]; 65.8% in test [9]; -23.3% (active) in test [10]; 96.2% in test [11]; 7.31% (active) in test [12]. Also, the growth in [13] was -19.1% (active); in test [14], 9.31% (active); in test [15] it was 2.27% (active); in test [16] it was -84.7% (active); in test [17], 18.7%.
`COc1ccc(CCOc2cc3c(cc2OC)CCN(C(=O)NCc2cocn2)C3c2ccc(C)cc2C)cc1` (stereo unspecified): the growth was 5.38% (active) in [1]; 7.04% (active) in [2]; 17.9% in [3]; 28.6% in [4]; 51.5% in test [5]; 38% in test [6]. Further, the growth in [7] was 12.9%; in test [8], -4.03% (active); in test [9], 4.95% (active); in test [10] it was 49%; in test [11], -17% (active); in test [12], 8.73% (active). In addition, the growth was 23% in [13]; 13.5% in [14]; 6.95% (active) in test [15]; 11.5% in test [16]; 11.4% in test [17].
In the case of `CNC(=O)c1cc(Oc2ccc3nc(NC(=O)c4ccc(N5CCOCC5)c(C(F)(F)F)c4)sc3c2)ccn1`, the growth is 53.2% in test [1]; 47.5% in test [2]; 56.2% in test [3]; 99% in test [4]; 61.5% in [5]; 102% in [6]. Besides, the growth is 88.7% in test [7]; 69.6% in [8]; 70% in [9]; 86.1% in [10]; 94% in test [11]; 88.4% in [12]. The growth is 114% in test [13]; 70% in test [14]; 60.2% in test [15]; 96.3% in test [16]; 56.7% in [17].
Take `COc1ccc(C(=O)CSc2nc3c(c(Nc4ccc(S(N)(=O)=O)cc4)n2)CCCC3)cc1`: the growth in test [1] was 69.6%; in test [2] it was 83.6%; in test [3], 92.3%; in test [4], 123%; in [5], 87.8%; in test [6] it was 120%. In addition, the growth in [7] was 112%; in [8], 110%; in test [9], 103%; in test [10], 71.3%; in test [11] it was 127%; in test [12], 103%. Besides, the growth is 86.4% in test [13]; 97.8% in test [14]; 93% in test [15]; 97.6% in test [16]; 73.7% in [17].
As to `O=S(=O)(NC1c2ccccc2C[C@H]1O)c1ccc(Cl)cc1Cl` (stereo partly specified), the growth in test [1] was 87.2%; in [2], 107%; in test [3] it was 98.4%; in test [4], 102%; in [5], 97.4%; in [6], 97.3%. For the same compound, the growth in test [7] was 99.2%; in [8], 93.7%; in test [9], 99.5%; in [10], 93.7%; in test [11] it was 126%; in test [12] it was 94.1%. Moreover, the growth was 102% in test [13]; 95.5% in test [14]; 98.1% in [15]; 97% in test [16]; 96.3% in test [17].
With `c1n[nH]cc1-c1nc2ccc3[nH]ncc3c2c2c1CCCC2`, the growth in test [1] is -9.78% (active); in test [2] it was 41.5%; in [3], 23.5%; in [4], 43.9%; in test [5] it was 54.1%; in [6], -19.6% (active). The growth was 20.8% in test [7]; -4.89% (active) in [8]; 51.1% in test [9]; 15.7% in [10]; -18.9% (active) in [11]; 1.93% (active) in test [12]. Besides, the growth in [13] was 6.24% (active); in test [14], 3.93% (active); in test [15], -3.08% (active); in test [16], 33.5%; in [17] it was 5.28% (active).
Turning to `C[C@@H]1C[C@H]2C(=O)O[C@@H](C)C(NC(=O)[C@H](Cc3cc(F)cc(F)c3)NC(=O)Nc3ccc(Cl)cc3F)C(=O)N3CCC[C@H]3C(=O)N3CCCC[C@H]3C(=O)N[C@@H](CO)C(=O)N2C1` (stereo partly specified), the growth is 31.2% in test [1]; 14.9% in test [2]; 21.9% in [3]; 35.3% in [4]; 22.6% in test [5]; 22.1% in test [6]. The growth in test [7] was 47.9%; in test [8], 33.4%; in test [9], 47.5%; in [10], 34.4%; in test [11] it was 35.3%; in test [12], 19.5%. Further, the growth in [13] was 39.9%; in test [14] it was 16.1%; in test [15], 9.85% (active); in [16], 26%; in test [17], 42%.
Consider `CCc1cccc2c3c(sc12)C(c1ccc(OC)cc1)C(C#N)=C(/N=C/c1ccc(Cl)cc1)O3` (stereo unspecified), for which the growth is 1.27% (active) in [1]; 10.9% in test [2]; 21.8% in [3]; 45.7% in [4]; 73.9% in [5]; 40.4% in test [6]. The growth in test [7] is 42.6%; in test [8], -7.21% (active); in [9], 0.0091% (active); in test [10] it was 12.9%; in [11], 29.8%; in test [12], -47.2% (active). For the same compound, the growth in test [13] is 39.4%; in [14], 19.3%; in [15], 13%; in [16], 20%; in test [17], 22.7%.
For `CN(C)CCN(C)c1ccc2ncc(C#Cc3cncc(C(=O)Nc4ccc(CN5CCN(C)CC5)c(C(F)(F)F)c4)c3)n2n1`, the growth in test [1] is -17.4% (active); in test [2], -33.9% (active); in [3], 63.6%; in test [4], 91.5%; in [5] it was -0.365% (active); in [6], 118%. Moreover, the growth is 45.5% in [7]; 59.9% in test [8]; 37.1% in test [9]; 101% in [10]; 111% in [11]; 48.4% in test [12]. Besides, the growth was -44.9% (active) in test [13]; -63.7% (active) in [14]; -85.9% (active) in test [15]; 33.9% in [16]; -39.8% (active) in [17].
With `CCNC(=O)N1CCc2cc(OC)c(OCCc3ccc(OC)cc3)cc2C1c1ccc(OC)cc1C` (stereo unspecified), the growth in test [1] was 4.44% (active); in test [2], 13.6%; in test [3] it was 27.6%; in test [4], 35.9%; in test [5], 50.3%; in test [6] it was 45.9%. Further, the growth in [7] is 27.8%; in test [8], 1.32% (active); in [9] it was 12.3%; in [10], 42.3%; in test [11], 22.9%; in [12], 11.4%. Further, the growth in [13] is 21.9%; in [14], 21.5%; in test [15] it was 10.5%; in [16], 19.5%; in test [17] it was 24.1%.
For `COc1cc2oc(-c3cccc(C(=O)N[C@@H](CC(C)C)C(=O)OC(C)(C)C)c3)cc(=O)c2c(OC)c1OC`, the growth in [1] is 42.1%; in test [2] it was 37.4%; in test [3], 49.3%; in [4] it was 93%; in test [5], 69.6%; in test [6], 111%. Also, the growth in [7] is 71.5%; in [8] it was 56.9%; in [9], 49%; in test [10], 52.7%; in [11], 67.5%; in [12] it was 90%. In addition, the growth in [13] was 83.4%; in [15] it was 62.5%; in [16], 84%; in [17], 59.8%.
As to `COc1ccc2[nH]cc(/C=N/Nc3nc4ccccc4s3)c2c1`, the growth is 45.5% in test [1]; 47.2% in test [2]; 67.1% in test [3]; 73.2% in test [4]; 67.2% in [5]; 65.7% in test [6]. Also, the growth in [7] is 29.8%; in test [8] it was 60.6%; in test [9], 66%; in test [10] it was 2.18% (active); in test [11] it was 58.7%; in [12], 66.2%. Moreover, the growth in [13] is 74.7%; in [14], 22.5%; in [15], 46.8%; in test [16], 41%; in [17], 13.6%.
Take `COc1ccc(/C=C/C(=O)c2cccc(NC(=O)CSc3nc4ccccc4c(=O)n3-c3ccccc3)c2)cc1OC`: the growth was 73% in test [1]; 67.9% in test [2]; 102% in [3]; 111% in [4]; 98.8% in [5]; 120% in test [6]. The growth in test [7] was 105%; in [8] it was 100%; in test [9] it was 105%; in [10], 88.2%; in [11], 115%; in test [12], 101%. In addition, the growth is 94.1% in test [13]; 69.2% in [14]; 86.2% in [15]; 111% in test [16]; 95.9% in test [17].
In the case of `CC[C@@H](CO)Nc1ccc2ncc(C#Cc3cncc(C(=O)Nc4ccc(CN5CCN(C)CC5)c(C(F)(F)F)c4)c3)n2n1`, the growth was -24.4% (active) in test [1]; -34.5% (active) in test [2]; -57.6% (active) in [3]; -14% (active) in test [4]; -44.1% (active) in test [5]; -40% (active) in [6]. Moreover, the growth in [7] was -25.4% (active); in test [8], -41.5% (active); in test [9], 55.1%; in test [10], -75.8% (active); in test [11], -91.7% (active); in [12], -88% (active). Further, the growth in test [13] is -44.8% (active); in test [14], -69.6% (active); in [15], -92.5% (active); in [16], -43.2% (active); in test [17], -34.1% (active).
As for `COc1ccc(-n2c(SCc3n[nH]c(=S)o3)nc3ccc(Cl)cc3c2=O)cc1`, the growth in [1] was 103%; in test [2] it was 101%; in test [3], 101%; in test [4] it was 89.7%; in [5], 99.3%; in test [6] it was 97.7%. In addition, the growth in test [7] was 95.8%; in test [8] it was 93.9%; in test [9] it was 99.4%; in test [10] it was 97.6%; in test [11] it was 115%; in test [12], 94.8%. Besides, the growth in [13] was 97.8%; in test [14], 90.6%; in [15] it was 104%; in test [16], 101%; in [17], 98.6%.
